Holding throughout (experiment): NCI-60 one-dose screen, 48 h (100 = growth as untreated, 0 = no growth, -100 = all killed)
What all share (conditions): 10 µM unless noted

Test [1] has as its system DU-145 prostate.
Test [2] deals with K-562 leukemia.
The test system of test [3] is MALME-3M melanoma.
Test [4] concerns MDA-MB-231 breast.
The test system of test [5] is RXF 393 renal.
In test [6] the test system is SF-268 CNS.
Test [7] deals with SF-295 CNS.
Test [8] has as its system SF-539 CNS.
The subject of test [9] is UACC-257 melanoma.
Test [10] relates to M14 melanoma.

This is part of a sample that, as a whole, favours compounds with a hit. Of some 83,000 tested, about 20% had one in any assay.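 Single-concentration screen, 48 h exposure, 96-well plates. Endpoint: percent growth. Below 10 = active.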 A number with no mark means an inactive call. Active and inactive are the calls of the source.

`COc1ccc2c(c1)CC[C@@H]1[C@@H]2CC[C@]2(C)[C@@H](O)C(=O)C[C@@H]12`: the growth is 104% in test [1]; 94.2% in test [2]; 148% in test [3]; 109% in test [4]; 134% in [5]; 97.1% in [6]. Moreover, the growth is 109% in test [7], 100% in test [8], 106% in [9] and 110% in [10].

For `Cc1cc(C(=O)Nc2ccc3cc(CN4CCOCC4)ccc3n2)c(C)n1-c1ccccc1`, the growth was 70.2% in [1]; 27% in test [2]; 11.4% in [3]; 70.9% in test [4]; 96.3% in test [5]; 77% in [6]. In addition, the growth in test [7] is 11.7%; in test [8], 59.1%; in test [9], -12.7% (active); in test [10] it was 13.5%.

Regarding `COc1cc(/C=C/C(=O)C(C(=O)/C=C/c2ccc(OC(=O)CCNC34CC5CC(CC(C5)C3)C4)c(OC)c2)C(=O)CCNC23CC4CC(CC(C4)C2)C3)ccc1OC(=O)CCNC12CC3CC(CC(C3)C1)C2` (stereo unspecified), the growth was -48.8% (active) in test [1]; 0.83% (active) in test [2]; 18.6% in [3]; 13.3% in [4]; -68.8% (active) in test [5]; 28.2% in test [6]. Also, the growth in test [7] is 37.5%; in test [8], -23.7% (active); in test [9], 48.1%; in test [10], -1.22% (active).

In the case of `COc1ccc(-c2cc(-c3cccnc3)nc(S(=O)(=O)CC(=O)Nc3ccc(C)cc3)c2C#N)cc1OC`, the growth in test [1] is 95%; in test [2], 102%; in test [3] it was 94.7%; in [4], 77.6%; in test [5], 90.4%; in test [6], 83.5%. Further, the growth was 97.9% in test [7], 95.1% in test [8], 104% in test [9] and 111% in test [10].

On to `CC(=O)OC1Oc2cc(C)c(C)cc2-c2oc(=O)c(-c3ccccc3)cc21` (stereo unspecified), for which the growth in [1] was 15%; in [2], -0.66% (active); in test [3], -4.37% (active); in [4], 43.7%; in test [5], -35.3% (active); in [6] it was 36.8%. The growth in test [7] is -39.9% (active); in [8], -37.1% (active); in [9] it was 74.5%.

As for `COc1ccc(C(=O)/C=C/c2cccc(Nc3ccnc4cc(Cl)ccc34)c2)cc1`, the growth in test [1] is 37%; in [2], 21%; in test [3], 44%; in test [4] it was 13.7%; in test [5], 41.7%; in test [6], 39%. For the same compound, the growth in test [7] was 30.6%; in test [8], 28.4%; in test [9] it was 37.8%; in [10], 23.2%.

`Cc1ccc(C(=O)Cc2ccccc2)c(O)c1`: the growth in test [1] is 101%; in test [2], 98.8%; in test [3], 115%; in test [4], 103%; in [5], 115%; in test [6] it was 97.6%. Moreover, the growth in test [7] is 107%; in test [8] it was 102%; in test [9], 108%; in test [10], 110%.

Regarding `O=CN1N=C(c2ccc(Cl)cc2)CC1c1cccc(Nc2ccnc3cc(Cl)ccc23)c1` (stereo unspecified), the growth in test [1] was 14%; in [2] it was 3.74% (active); in test [3], 8.98% (active); in test [4], 30.6%; in test [5], -0.443% (active); in [6], 36.7%. Further, the growth in test [7] is -10.4% (active); in test [8], -25.9% (active); in test [9], 12.1%; in test [10] it was 16.2%.

In the case of `COc1cccc(/C=N/Nc2nc3ccccc3s2)c1OC`, the growth in [1] is 98.3%; in test [2], 50.9%; in test [3] it was 90.4%; in test [4], 86.3%; in [5], 97.9%; in test [6] it was 72.7%. The growth in test [7] is 85.4%; in test [8], 74.2%; in [9], 96.4%; in test [10] it was 91.1%.

On to `CC1CN(/N=C/c2ccc([N+](=O)[O-])o2)C(=N)O1` (stereo unspecified), for which the growth was 121% in [1]; 108% in test [2]; 78.8% in test [3]; 102% in test [4]; 102% in [5]; 90.1% in test [6]. Also, the growth in test [7] is 88.9%; in test [8], 96.9%; in [9], 99.5%; in [10], 106%.

As for `O=C(NN1C(=O)c2cc(C(=O)O)c(C(=O)O)cc2C1=O)c1ccncc1`, the growth in test [1] was 144%; in [2] it was 62.4%; in test [3], 76.8%; in test [4], 80.6%; in test [5], 127%; in test [6], 93.5%. Moreover, the growth was 102% in test [7], 112% in test [8] and 114% in test [9].

With `O=C1c2cccc(NCCN=Cc3ccccc3O)c2C(=O)c2c(NCCN=Cc3ccccc3O)cccc21`, the growth in test [1] was 16%; in test [2] it was 38%; in test [3] it was 21.8%; in test [4], 21%; in test [5], 33.9%; in test [6], 7.05% (active). The growth in test [7] is 49.8%; in test [8] it was 22.4%; in [9] it was 94.6%.

Take `CCOC1Oc2ccccc2C(=O)/C1=N/c1nccs1` (stereo unspecified): the growth in test [1] was 101%; in [2] it was 84.9%; in test [3], 51.9%; in test [4] it was 78.1%; in test [5] it was 102%; in [6] it was 76.9%. The growth was 93.5% in test [7], 93.9% in test [8] and 112% in test [9].

On to `CS(=O)(=O)N1CCN(Cc2cc3nc(-c4cccc5[nH]ncc45)nc(N4CCOCC4)c3s2)CC1` (tested in a mixture with another compound), for which the growth in test [1] was 21.3%; in [2], 58.5%; in [3] it was -15.2% (active); in test [4], 42.9%; in test [5] it was -34.2% (active); in test [6] it was 31.4%. Also, the growth is 1.83% (active) in [7], 3.67% (active) in [8], 20% in test [9] and 25% in [10].

Take `O=C1NCCc2c1noc2-c1ccccc1`: the growth in [1] was 104%; in test [2] it was 108%; in test [3], 108%; in [4], 122%; in test [5], 105%; in test [6], 93.7%. The growth was 97.8% in [7], 94.7% in [8], 101% in [9] and 101% in [10].

Take `COc1cnc2c(c1)C(=O)c1c-2n(CCCNC(C)C)c(=O)c2cc(F)ccc12`: the growth was -8.54% (active) in test [1]; -6.91% (active) in [2]; -70.1% (active) in test [3]; 1.51% (active) in test [4]; -85.5% (active) in [5]; 4.2% (active) in test [6]. The growth was -23% (active) in test [7], -73.4% (active) in [8], -16% (active) in test [9] and -81.9% (active) in test [10].

Turning to `COc1cnc2c(c1)C(=O)c1c-2n(CCCn2ccnc2)c(=O)c2cc(F)ccc12`, the growth in test [1] is -56.4% (active); in [2] it was -4.93% (active); in test [3], -52.2% (active); in test [4], 5.66% (active); in test [5] it was -55.9% (active); in [6], 3.73% (active). In addition, the growth in [7] was -5.57% (active); in test [8] it was -60.6% (active); in test [9] it was -34.7% (active); in test [10], -39.9% (active).

Consider `COc1ccc(-c2cnc(SCC(=O)Nc3ccc(-c4nc5ccccc5s4)cc3)n2-c2ccc(OC)cc2)cc1`, for which the growth in test [1] was 120%; in [2], 108%; in [3], 129%; in test [4], 111%; in test [5], 121%; in [6], 100%. Also, the growth in [7] is 113%; in test [8], 102%; in test [9] it was 116%; in test [10], 112%.

Turning to `Cc1n(Cc2ccc3ccccc3c2)cc[n+]1Cc1ccc2ccccc2c1`, the growth was 35.2% in test [1]; 10.2% in [2]; -20.9% (active) in test [3]; -24.3% (active) in test [4]; 3.41% (active) in [5]; 18.9% in test [6]. Moreover, the growth in test [7] was 15.4%; in test [8], 5.68% (active); in [9], -28.5% (active); in test [10] it was -15.7% (active).

As to `O=C(Nc1ccccc1)c1cc(-n2cnc([N+](=O)[O-])c2)cc(-n2cnc([N+](=O)[O-])c2)n1`, the growth in [1] was 110%; in test [2], 86.5%; in test [3], 94.4%; in test [4], 88.6%; in [5], -14.6% (active); in test [6], 119%. The growth in [7] was 130%; in test [8] it was 102%; in test [9] it was 89.3%; in test [10] it was 94.6%.

For the compound `Cc1ccc(C2=NNC(c3sc(Cl)nc3Cl)C2)cc1` (stereo unspecified), the growth was 95.6% in test [1]; 11.7% in test [2]; 77.6% in test [3]; 92.1% in test [4]; 108% in [5]; 98.3% in [6]. For the same compound, the growth in test [7] was 101%; in test [8], 118%; in test [9], 90.6%; in test [10] it was 86.5%.

Take `O=C1C=CC(=O)N1c1ccccc1N1C(=O)C=CC1=O`: the growth in test [1] was 110%; in [2] it was 50.2%; in [3] it was 144%; in test [4] it was 92.6%; in [5] it was 111%; in test [6], 97.7%. The growth was 125% in test [7], 100% in test [8], 115% in test [9] and 110% in [10].

Take `Cc1n(Cc2ccc3ccccc3c2)c2ccccc2[n+]1Cc1ccc2ccccc2c1`: the growth in test [1] is 0.672% (active); in test [2], -63.1% (active); in [3], -39.7% (active); in test [4] it was -83.6% (active); in [5], -88% (active); in [6] it was -67.6% (active). Besides, the growth in [7] is -37.6% (active); in [8], -56.4% (active); in test [9], -53.9% (active); in test [10] it was -69% (active).

Regarding `Cc1ccccc1NC(=O)NC(CC(N)=O)c1ccc2c(c1)nc(-c1cccc(Oc3ccc(C(C)(C)C)cc3)c1)n2CCCN1CCCCC1C` (stereo unspecified), the growth in test [1] is 68.2%; in test [2], -44.6% (active); in test [3], -52.6% (active); in [4] it was 28.1%; in [5], 25.1%; in test [6] it was 46.7%. Also, the growth in [7] was 83.5%; in [8], 13.1%; in [9], -71.3% (active); in [10], -81.8% (active).

On to `CCCCc1ccc(C(N)=O)nc1`, for which the growth was 102% in [1]; 109% in test [2]; 108% in [3]; 102% in test [4]; 103% in [5]; 101% in test [6]. Besides, the growth was 109% in test [7], 105% in [8], 97.8% in [9] and 100% in test [10].

For the compound `CCSc1nc(-c2ccco2)n2nc(-c3ccco3)cc2n1`, the growth in test [1] is 118%; in test [2], 116%; in test [3] it was 116%; in test [4], 88.1%; in test [5] it was 101%; in test [6], 113%. Further, the growth is 101% in test [7], 100% in test [8], 102% in [9] and 121% in [10].

`CC(C)=CCCC(C)c1ccc(C)c2c1OCN(CC1CCNCC1)C2` (stereo unspecified): the growth in [1] is 93.9%; in [2], 0.575% (active); in test [3], 94.1%; in [4] it was 68.8%; in test [5], 55.2%; in test [6] it was 93%. The growth is 98.7% in test [7], 76.9% in [8], 24.6% in test [9] and -95.4% (active) in test [10].

(Values after PubChem BioAssay (NCI).)
